# The list is not random: actives were taken first. Their share in the collection is about 2.7%.
# PREPL inhibitor – human PREPL enzyme inhibition; AID 2751; inhibition, % at 5.96 µM; hit rate 0.68% among 320,000; recombinant PREPL, fluorescence polarization activity-based probe; in the data active = inhibition above about 43%;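 note: 0% = enzyme with DMSO and 100% = wells lacking enzyme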
# ANO1 block – blocks the mouse calcium-activated chloride channel TMEM16A; Q8BHY3; normalized B-score (activity score, 25-100; higher = stronger inhibition) at 10 µM; AID 588511; HEK293 TMEM16A/YFP iodide influx fluorescence, ionomycin; hit rate 1.2% among 310,000;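 active = ratio plate-corrected score three or more library SD toward inhibition, starting fluorescence score within five deviations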;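 note: score derived from kinetic fluorescence span divided by baseline fluorescence per well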
# ANO1 activ – activates or potentiates the mouse TMEM16A chloride channel; hit rate 0.3% among 340,000; HEK293 TMEM16A/YFP-H148Q/I152L, iodide quench fluorescence; active compounds read low; B-score at 10 µM; Q8BHY3; AID 623877;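 active = fluorescence-ratio B-score plate-corrected deviation score at least 3 library SD below zero, with starting fluorescence score within 5 deviations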;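 note: channel opened by trigger with iodide after compound preincubation; score built on the fluorescence ratio of max minus min over baseline; more negative score means more quench and so TMEM16A activation or potentiation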
# PP5 inh – blocks human protein phosphatase 5 activity; inhibition, % at 6.7 µM; P53041; hit rate 0.18% among 320,000; purified PP5c, OMFP substrate fluorescence;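 active = inhibition above the campaign's mean inhibition across all tested compounds plus 3 SD, cut at about 9.5% in these data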;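 note: 0% = DMSO only and 100% = 100 µM cantharidin control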
# PP1 inh – blocks human PP1-alpha phosphatase, a PP5 counter-screen | inhibition, % at 6.7 µM | purified PP1alpha, OMFP fluorescence | AID 2235 | P62136 | hit rate 0.9% among 320,000;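 active = inhibition above the mean inhibition of all tested compounds plus 3 SD, computed separately for each screening campaign, cut at about 15% in these data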
# DNA FID counter – fluorescent intercalator displacement, NS3 helicase counter-screen | inhibition, % at 7.9 µM | hit rate 0.17% among 290,000 | DNA fluorescent intercalator displacement, fluorescence | AID 1845; in the data active = inhibition above about 37%;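 note: 0% = vehicle and 100% = reference compound; higher means more ethidium bromide displaced from hairpin DNA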
# Starred values were filed as active, the others as inactive; i = inactive; / = no result shown.
SMILES,PREPL inhibitor,ANO1 block,ANO1 activ,PP5 inh,PP1 inh,DNA FID counter
Cc1ccc(C(=O)NCC(=O)N(C)CC(=O)Nc2c(Cl)cccc2Cl)s1,14,i,i,0,-1,/
FC(F)(F)c1cccc(NC(=S)Nc2ccc(Cl)cc2Cl)c1,10,100*,i,5,-2,2
CC12CCC3c4ccc(O)cc4CCC3C1CC(=NO)C2O (stereo unspecified),/,/,i,/,/,/
CCn1c(=NC(=O)c2cccc(N3C(=O)CCC3=O)c2)sc2c(C)ccc(OC)c21,-6,i,-8.7*,5,2,-3
O=C(CCSc1nc(-c2ccc3c(c2)OCO3)cc(C(F)(F)F)n1)NCc1ccccc1,-7,i,i,-1,4,-7
CC(=O)c1ccccc1NC(=O)COC(=O)C1=NN(c2ccccc2)C(=O)CC1,/,/,i,/,/,/
Cc1ccc(S(=O)(=O)N2CCC(=O)N(C(COCc3cccc(C)c3)Cc3ccccc3)CC2)cc1 (stereo unspecified),6,i,-22*,2,7,-29
O=C(CSc1n[nH]c(Cc2ccccc2)n1)Nc1ccccc1Br,1,i,i,2,0,-20
Cc1ccc(S(=O)(=O)Nc2ccccc2-c2nc3ccccc3[nH]c2=O)cc1,-1,/,i,-2,-6,/
Cc1ccc(O)c(Nc2c3ccccc3nc3ccccc23)c1,11,25*,i,0,0,5
CCCCNC(=O)c1onc(CSc2ccc(C(C)C)cc2)c1C(=O)O,1,25*,i,1,4,-19
CC(C)Oc1ccc(N2CC(C(=O)NC3=NCCS3)CC2=O)cc1 (stereo unspecified),-3,i,i,2,-6,-18
CCCCn1c(NC(=O)c2ccc(Br)o2)c(S(=O)(=O)c2ccccc2)c2nc3ccccc3nc21,3,100*,i,1,0,2
COc1cccc(NC(=O)N(C2CCCCC2)C(C)c2cccs2)c1 (stereo unspecified),13,i,i,1,-2,0
O=C(Nc1cccnc1)Nc1ccccn1,-1,i,-6.4*,0,-2,0
O=C1CCC(C(=O)N2CCCCO2)CN1Cc1ccc(Cl)cc1 (stereo unspecified),7,i,i,-1,1,-12
S=C1NCC(c2ccccc2)S1 (stereo unspecified),/,/,i,/,/,/
CCCCCCCCCCCCCCCC(=O)Nc1ccn(C2OC(CO)C(O)C2O)c(=O)n1 (stereo unspecified),/,/,i,/,/,/
O=S(=O)(O)c1ccc2c(c1)C(C(Cl)(Cl)Cl)OC(C(Cl)(Cl)Cl)O2 (stereo unspecified),/,/,i,/,/,/
CCCN(CCC)C(=O)Cn1c(=O)c2ccccc2n2c(=S)sc(-c3ccccc3C)c12,7,i,-7.6*,0,3,-4
CCc1cc(=O)oc2cc(OCC(=O)N3CCC[C@H]3C(=O)O)ccc12,4,i,i,0,-4,95*
O=C(Nc1ncn[nH]1)c1ccc(Cl)c(Cl)c1,/,/,i,/,/,/
Cc1ccc2nc(SCCCCOc3ccccc3)[nH]c2c1,-27,100*,i,5,2,-9
COc1ccc2ccccc2c1C(O)c1nccn1C (stereo unspecified),32,i,i,1,-2,45*
COC(=O)Cn1c(O)c(N=NC(=O)CNC(=O)COc2cccc(C)c2)c2ccccc21,13,i,i,-2,2,-20
SMILES,PREPL inhibitor,ANO1 block,ANO1 activ,PP5 inh,PP1 inh,DNA FID counter
Cc1cc(NC(=O)c2ccc(C#N)cc2)n(-c2ccccn2)n1,-5,i,-30*,0,0,-2
O=C(COC(=O)c1ccc[nH]c1=O)NC1CCCCCCC1,-2,i,-22*,0,-5,-4
CCCCOc1ccc(CSCCNC(=S)Nc2ccccc2)cc1,-11,i,i,3,2,-8
COc1ccc(C)cc1NC(=O)CSCc1cc(=O)n2c(C)csc2n1,/,/,i,/,/,/
Fc1cccc(CNc2ncnc3cc(Cl)ccc23)c1F,-4,i,i,0,-1,-8
O=C(CCn1ccnc1)Nc1ccc2ccccc2c1,6,i,i,-1,-1,4
COc1ccccc1CC(=O)Nc1ccon1,-3,i,i,-1,0,0
Cc1cc(C(=O)CN2C(=O)C(=O)N(Cc3ccco3)C2=O)c(C)n1CCc1ccc(F)cc1,2,/,i,5,17*,/
CC(C)c1ccc(NC(=O)C2=NNC(=O)CC2)cc1,2,i,i,0,2,-4
CCOC(=O)C1=C(CSc2nc3c(cc2C#N)CN(C)CC3)OC(N)=C(C#N)C1c1ccccc1 (stereo unspecified),16,i,i,-5,17*,-2
O=C1C2CCCN2c2ccc(S(=O)(=O)N3CCOCC3)cc2N1Cc1ccccc1F (stereo unspecified),0,i,i,1,6,-7
CC(C)C(NC(=O)c1ccc(Cl)cc1Cl)C(=O)N1CCC1 (stereo unspecified),12,/,i,/,/,/
COCc1c(C#N)c(NCc2cc(OC)c(OC)c(OC)c2)nc(C)c1[N+](=O)[O-],10,25*,i,0,-1,-33
NC(=O)c1cc2cc(Br)ccc2oc1=NCc1ccccc1,12,i,-8.5*,0,-1,-3
CCCCC(=O)N(c1ccc(C(=O)O)cc1)c1nc(-c2ccc(Cl)cc2)c(CC)s1,2,100*,i,0,-3,-1
Cc1ccc(S(=O)(=O)NCC(c2ccco2)N2CCc3ccccc3C2)cc1 (stereo unspecified),-13,25*,i,2,4,/
O=C(CCl)Nc1ccccc1C(=O)NCc1ccccc1,-1,i,i,0,-8,1
COc1ccc(SCC(=O)c2cc(C)c(OC(=S)N(C)C)c(C)c2)cc1,4,25*,i,2,1,-10
COc1cc(/C=N/NC(=O)C23CC4CC(CC(C4)C2)C3)cc(Br)c1O,-3,i,i,1,0,-18
C#CCOCCOCCOCCNc1nc(N2CCN(C(=O)[C@H](CCCCN)n3cc([C@@H](N)CC(C)C)nn3)CC2)nc(N2CCN(C(=O)[C@H](Cc3ccc(O)cc3)n3cc([C@@H](N)CC(C)C)nn3)CC2)n1,18,i,/,-5,7,44*

# From PubChem
